Assay results: PubChem BioAssay (Tox21)
Values joined by “and” are separate entries in the source; they are usually repeats but may differ in a detail not shown here. Equal values may be shown once. Inconclusive results are not listed. Where a call stands in place of a potency, no number is given. Some compounds were tested as several samples or in several runs, with calls that do not always agree. Active and inactive are the calls of the source. Unless noted, calls follow the shape of the dose curve; as a rule, active = well fitted curve in the direction sought with a large enough effect in the repeat runs; inconclusive = weak or mixed curves; inactive = no such curve, though single readings can be large; an effect the other way counts as inactive or inconclusive.

Tests used:
[1] = qHTS assay to identify small molecule agonists of the hypoxia (HIF-1) signaling pathway - cell viability counter screen (AID 1224844; calls by dose curve; also: nearly all actives have a fitted effect of over 50% in size; also: potency is read from the fitted curve at half-maximal effect)
In short: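 HRE-bla ME-180 cells, 2,000/well in 0.5% dialyzed FBS medium, treated 17 h at 37C with compounds. Viability read in the same wells as the bla reporter, by CellTiter-Glo luminescence after 30 min at room temperature.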

[2] = qHTS assay to identify small molecule agonists of the hypoxia (HIF-1) signaling pathway (AID 1224846; active = well fitted activation curve with a large enough effect in the signal ratio in the repeat runs, not every such curve was filed as active; the % refers to the signal ratio)
In short: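 HRE-bla ME-180 beta-lactamase reporter cells in medium with 0.5% dialyzed FBS, pre-incubated 5 h then exposed to compounds 17 h at 37C, 5% CO2; reporter induction read with CCF4-AM FRET substrate.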

[3] = qHTS assay to identify small molecule agonists of H2AX - cell viability counter screen (AID 1224847; calls by dose curve; also: nearly all actives have a fitted effect of over 30% in size; also: potency is read from the fitted curve at half-maximal effect)
In short: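 Cytotoxicity counter screen in wild-type CHO-K1 cells: a 3 hr compound treatment at 37C across 15 concentrations, followed by CellTiter-Glo luminescence to gauge viable cells.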

[4] = qHTS RealTime-Glo MT Cell Viability Assay in HepG2 cells - 24 hour (AID 1224867); also: nearly all actives have a fitted effect of over 50% in size; also: potency is read from the fitted curve at half-maximal effect
In short: (§1)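 HepG2 cells (600/well) were dispensed with RealTime-Glo reagents, incubated 5 h at 37 °C, then treated with compounds in DMSO for up to 40 h. Nonlytic NanoLuc luminescence reflecting viable cells was read at each stated time point.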

[5] = qHTS RealTime-Glo MT Cell Viability Assay in HEK293 cells - 32 hour (AID 1224868); also: nearly all actives have a fitted effect of over 50% in size; also: potency is read from the fitted curve at half-maximal effect
In short: (§2)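 HEK293 cells seeded with NanoLuc/prosubstrate reagent, rested 5 h at 37 C, then dosed and kept at 37 C up to 40 h. Nonlytic real-time luminescence from viable cells read at 0, 8, 16, 24, 32 and 40 h.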

[6] = A CellTox Green Cytotoxicity Assay to monitor cytotoxicity in HEK293 cells - 0 hour (AID 1224869); also: nearly all actives have a fitted effect of over 50% in size
In short: (§3)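 HEK293 cells, 600/well, were preincubated 5 hours and then exposed to compounds at 37 C for up to 40 hours. A cell-impermeant cyanine dye staining dead-cell DNA was read by fluorescence at 0, 8, 16, 24, 32 and 40 h time points.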

[7] = qHTS RealTime-Glo MT Cell Viability Assay in HepG2 cells - 40 hour (AID 1224870); also: nearly all actives have a fitted effect of over 50% in size; also: potency is read from the fitted curve at half-maximal effect
In short: (§4)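 Real-time viability: cells seeded at 600 per well together with NanoLuc and cell-permeant prosubstrate, compounds added after 5 h incubation. Luminescence tracked at 0, 8, 16, 24, 32 and 40 h of exposure.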

[8] = A CellTox Green Cytotoxicity Assay to monitor cytotoxicity in HEK293 cells - 40 hour (AID 1224871); also: nearly all actives have a fitted effect of over 45% in size
In short: as §3

[9] = qHTS RealTime-Glo MT Cell Viability Assay in HEK293 cells - 16 hour (AID 1224872); also: nearly all actives have a fitted effect of over 50% in size; also: potency is read from the fitted curve at half-maximal effect
In short: as §2

[10] = qHTS RealTime-Glo MT Cell Viability Assay in HepG2 cells - 8 hour (AID 1224873); also: nearly all actives have a fitted effect of over 55% in size; also: potency is read from the fitted curve at half-maximal effect
In short: as §4

[11] = qHTS RealTime-Glo MT Cell Viability Assay in HEK293 cells - 40 hour (AID 1224874); details: RealTime-Glo luminescence; max response: stronger effect = lower value; also: nearly all actives have a fitted effect of over 50% in size; also: potency is read from the fitted curve at half-maximal effect
In short: (§5)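 600 cells/well were plated with the nonlytic NanoLuc/prosubstrate reagent, pre-incubated 5 h, then given 23 nL of compound in DMSO. Incubation at 37 C for 40 h, with luminescence from viable-cell-reduced substrate read repeatedly from 0 h.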

[12] = A CellTox Green Cytotoxicity Assay to monitor cytotoxicity in HEK293 cells - 24 hour (AID 1224875); also: nearly all actives have a fitted effect of over 45% in size
In short: as §3

[13] = A CellTox Green Cytotoxicity Assay to monitor cytotoxicity in HepG2 cells - 16 hour (AID 1224876); also: nearly all actives have a fitted effect of over 45% in size; also: potency is read from the fitted curve at half-maximal effect
In short: (§6)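 HepG2 cells, 600/well, preincubated 5 h with CellTox Green dye, then exposed to Tox21 compounds in DMSO at 37 C for up to 40 h. Dead-cell DNA fluorescence read at the indicated time point.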

[14] = qHTS RealTime-Glo MT Cell Viability Assay in HepG2 cells - 32 hour (AID 1224877); also: nearly all actives have a fitted effect of over 55% in size; also: potency is read from the fitted curve at half-maximal effect
In short: as §1

[15] = A CellTox Green Cytotoxicity Assay to monitor cytotoxicity in HepG2 cells - 24 hour (AID 1224878); also: nearly all actives have a fitted effect of over 45% in size; also: potency is read from the fitted curve at half-maximal effect
In short: as §6

[16] = A CellTox Green Cytotoxicity Assay to monitor cytotoxicity in HepG2 cells - 40 hour (AID 1224879); also: nearly all actives have a fitted effect of over 40% in size; also: potency is read from the fitted curve at half-maximal effect
In short: as §6

[17] = qHTS RealTime-Glo MT Cell Viability Assay in HEK293 cells - 0 hour (AID 1224880)
In short: as §5

[18] = qHTS assay to identify small molecule antagonists of the estrogen related receptor (ERR) signaling pathway from Tox21 library (AID 1224848); also: nearly all actives have a fitted effect of over 50% in size; also: potency is read from the fitted curve at half-maximal effect
In short: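 Reading was by luminescence 30 min after ONE-Glo addition. Before that, ERR cells at 2,000 per well had rested 6 h at 37 C/5% CO2 and then received pin-tooled compounds in DMSO for 18 h at 37 C.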

[19] = qHTS assay to identify small molecule agonists of the estrogen related receptor (ERR) signaling pathway from Tox21 library (AID 1224849; calls by dose curve; also: nearly all actives have a fitted effect of over 15% in size); details: ERR reporter cell line, ONE-Glo luciferase, 18 h
In short: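 ERR reporter cells (NTP line) pre-incubated 6 hours at 37 C, then exposed to compounds for 18 hours at 37 C. ONE-Glo luciferase luminescence was read after 30 minutes at room temperature.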

Structure (SMILES): Cc1c(C(=O)O)c(O)cc2c1C(=O)c1c(O)c([C@@H]3O[C@H](CO)[C@@H](O)[C@H](O)[C@H]3O)c(O)c(O)c1C2=O
- Potency [1]: inactive
- outcome [2]: inactive
- Potency [3]: 55.3 µM (active) and 56.6 µM (active) and 31 µM (active)
- Potency [4]: inactive
- Potency [5]: inactive
- Potency [6]: inactive
- Potency [7]: inactive
- Potency [8]: inactive
- Potency [9]: inactive
- Potency [10]: inactive
- max response [11]: -10.5% (inactive) and -11.6% (inactive) and 0.861% (inactive)
- Potency [12]: inactive
- Potency [13]: inactive
- Potency [14]: inactive
- Potency [15]: inactive
- Potency [16]: inactive
- Potency [17]: inactive

Structure (SMILES): NC(=O)n1c(O)c(C(=O)c2cccs2)c2cc(Cl)ccc21
- Potency [1]: inactive
- Potency [3]: inactive
- Potency [4]: inactive
- Potency [6]: inactive
- Potency [7]: inactive
- Potency [8]: inactive
- Potency [9]: inactive
- Potency [10]: inactive
- max response [11]: 3.23% (inactive)
- Potency [12]: inactive
- Potency [13]: inactive
- Potency [14]: inactive
- Potency [15]: inactive
- Potency [16]: inactive

Structure (SMILES): CN[C@H]1CC[C@@H](c2ccc(Cl)c(Cl)c2)c2ccccc21
- Potency [1]: inactive
- Potency [3]: 49.2 µM (active)
- Potency [18]: 26.6 µM (active)
- activity change, positive = activation ([19]; at 42.5 µM (top of the series)): -39% (inactive)
- Potency [4]: 23.9 µM (active)
- Potency [5]: 23.9 µM (active)
- Potency [6]: inactive
- Potency [7]: 23.9 µM (active)
- Potency [11]: 23.9 µM (active)
- Potency [13]: 19 µM (active)
- Potency [14]: 23.9 µM (active)
- Potency [15]: 19 µM (active)
- Potency [16]: 16.9 µM (active)

Structure (SMILES): O=S1(=O)OC(c2ccc(O)cc2)(c2ccc(O)cc2)c2ccccc21
- Potency [1]: inactive
- outcome [2]: inactive
- Potency [3]: inactive
- Potency [18]: inactive
- activity change, positive = activation ([19]; at 42.5 µM (top of the series)): -3.19% (inactive)
- activity change, positive = activation ([19]; at 92.4 µM (top of the series)): -32% (inactive) and -12.4% (inactive)
- Potency [4]: 49 µM (active) and inactive
- Potency [6]: inactive
- Potency [7]: 49 µM (active) and inactive
- Potency [8]: inactive
- Potency [9]: inactive
- Potency [10]: 49 µM (active) and inactive
- max response [11]: -23.8% (inactive)
- Potency [12]: inactive
- Potency [13]: inactive
- Potency [14]: 49 µM (active) and inactive
- Potency [15]: inactive
- Potency [16]: inactive
- Potency [17]: inactive

Structure (SMILES): C=C1CC[C@H](O)C/C1=C\C=C1/CCC[C@]2(C)[C@@H]([C@H](C)CCCC(C)C)CC[C@@H]12
- Potency [1]: 38.5 µM (active)
- Potency [3]: 112 µM (active)
- Potency [4]: inactive
- Potency [6]: inactive
- Potency [7]: inactive
- Potency [9]: 38.5 µM (active)
- Potency [10]: inactive
- Potency [11]: 43.2 µM (active)
- Potency [12]: inactive
- Potency [13]: inactive
- Potency [14]: inactive
- Potency [15]: inactive
- Potency [16]: inactive
- Potency [17]: inactive
